Compound activity as filed in PubChem BioAssay.
The list is not random: actives were taken first. Their share in the collection is about 3.2%.
MsrA inh – inhibitors of bovine MsrA. 360,000 compounds, 0.75% hits. inhibition, % at 15.5 µM. purified bovine MsrA, absorbance read-out; in the data active = inhibition above about 4.5%;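 note: 0% = vehicle wells with enzyme and 100% = reference inhibitor wells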
sPLA2-III inh – Blocks human group III sPLA2 activity. Q9NZ20. QFRET BODIPY PC-A2 liposome hydrolysis, fluorescence. inhibition, % at 12.2 µM. 370,000 compounds, 0.56% hits;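 active = inhibition above mean plus 3 SD of compounds lying within the high and low control bounds, cut at about 19% in these data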;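 note: 0% = median of test compound wells and 100% = no enzyme DMSO wells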
Target sequence (Q9NZ20 whole entry, looked up): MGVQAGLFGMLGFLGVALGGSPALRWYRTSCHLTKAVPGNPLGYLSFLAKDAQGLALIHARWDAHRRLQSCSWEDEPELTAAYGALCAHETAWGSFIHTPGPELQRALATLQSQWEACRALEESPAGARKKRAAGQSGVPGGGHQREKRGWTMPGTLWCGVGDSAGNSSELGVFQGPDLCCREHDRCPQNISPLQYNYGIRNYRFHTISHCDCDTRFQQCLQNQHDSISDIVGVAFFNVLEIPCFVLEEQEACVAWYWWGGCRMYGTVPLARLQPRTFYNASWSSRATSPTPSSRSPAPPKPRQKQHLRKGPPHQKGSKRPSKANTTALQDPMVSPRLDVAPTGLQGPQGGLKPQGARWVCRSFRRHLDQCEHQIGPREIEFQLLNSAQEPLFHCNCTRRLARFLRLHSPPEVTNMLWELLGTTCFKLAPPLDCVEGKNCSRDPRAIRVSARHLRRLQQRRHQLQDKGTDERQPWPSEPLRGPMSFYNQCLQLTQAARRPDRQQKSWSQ
MsrA act – activators of bovine methionine sulfoxide reductase A | activation, % at 10.6 µM | purified bovine MsrA, absorbance read-out | 360,000 compounds, 0.3% hits | AID 602163; in the data active = activation above about 7.5%;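 note: 0% = vehicle and 100% = reference activator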
rCAG RNA binder – binds r(CAG) RNA repeats. AID 651821. r(CAG) RNA repeat, TO-PRO-1 dye displacement fluorescence. inhibition, % at 3 µM. 370,000 compounds, 1.3% hits;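 active = inhibition above the plate cutoff, the mean of all test compounds on that plate plus 3 SD, cut at about 35% in these data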;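 note: 0% = DMSO alone and 100% = 100 µM mitoxantrone as full dye displacement; higher means more dye released from RNA so lower well fluorescence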
PG9 Ab binder – binds the HIV-1 gp120 antibody PG9 | 360,000 compounds, 0.43% hits | TR-FRET gp120-PG9 antibody binding | AID 624416 | inhibition, % at 6.7 µM; in the data active = inhibition above about 8.5%
rCAG binder conf – r(CAG) RNA repeat binding, confirmation. TO-PRO-1 dye displacement fluorescence. inhibition, % at 3 µM. 4,300 compounds, 70% hits. shares compounds with rCAG RNA binder;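 active = inhibition above a per-plate cutoff, the mean inhibition of sample wells plus 3 SD, cut at about 35% in these data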;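 note: loss of TO-PRO-1 fluorescence as compound displaces dye from 1x1 AA loop RNA; 0% = DMSO only wells and 100% = 100 µM mitoxantrone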
DNA CAG counter – DNA CAG dye complex inhibition counter-screen | 4,300 compounds, 94% hits | AID 652068 | shares compounds with rCAG RNA binder | inhibition, % at 3 µM | d(CAG) DNA oligo TO-PRO-1 dye displacement, fluorescence;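 active = inhibition above its plate's cutoff, the mean test-well inhibition plus 3 SD, cut at about 4.8% in these data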;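 note: 0% = DNA dye mix with DMSO and 100% = 100 µM mitoxantrone; hits displace the dye from DNA and so lower well fluorescence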
* = called active by the depositor; nt = not tested or not shown.

SMILES	MsrA inh	sPLA2-III inh	MsrA act	rCAG RNA binder	PG9 Ab binder	rCAG binder conf	DNA CAG counter
O=C(CSc1ccsc1[N+](=O)[O-])Nc1cc(F)ccc1F	1	-6	-11	38*	1	15	11*
O=C(NC1CCCCN(Cc2cccc(C(F)(F)F)c2)C1=O)c1ccc(Cl)c(Cl)c1 (stereo not given)	nt	5	nt	0	nt	nt	nt
O=C(Nc1sc2c(c1C(=O)O)CCCCC2)c1ccccc1F	3	-2	-4	36*	-1	20	4
COc1ccc(Nc2nc3ccccc3nc2NS(=O)(=O)c2cccs2)cc1	0	-8	2	42*	-1	74*	36*
CC(/C=C1\SC(=S)N(NC(=O)c2ccncc2)C1=O)=C\c1ccccc1	1	-16	-3	42*	-2	31	9.3*
Cc1ccc(-c2cc(C(F)(F)F)c(C#N)c(SCC(=O)O)n2)cc1	1	-10	-2	48*	-3	24	5.0*
O=C1/C(=C\c2ccccn2)SC(=S)N1c1ccc(S(=O)(=O)Nc2nccs2)cc1	-1	-39	0	65*	-3	83*	52*
O=C(O)c1ccc(-n2ncc3c2/C(=C/c2cccc([N+](=O)[O-])c2)CC3)cc1	0	-5	-2	5	-2	nt	nt
COc1ccc(Cn2cc(CN3[C@@H](Cc4ccccc4)COc4cc(Br)ccc4S3(=O)=O)nn2)cc1	nt	3	nt	7	nt	nt	nt
O=C(NCCc1ccc(Cl)cc1)c1ccc2c(=O)[nH]c3c(C(=O)NCC4CCCO4)sc(=S)n3c2c1 (stereo not given)	0	-1	nt	44*	-1	85*	70*
Nc1cccc2[nH]c(C(F)(F)F)nc12	-1	-4	-3	70*	-2	61*	33*
N=C1S/C(=C\c2ccco2)C(=O)N1c1ccc2c(c1)OCO2	3	-3	-3	38*	-4	26	12*
CN(Cc1cn(Cc2ccccc2)nn1)S(=O)(=O)c1ccc(F)cc1Br	nt	-5	nt	5	nt	nt	nt
Brc1cccc(-c2nc3ccc(Br)cn3c2Cc2ccccc2)c1	0	-24	-1	49*	3	12	6.2*
Cc1ccc(S(=O)(=O)NCC2CN(S(=O)(=O)c3ccc(C)cc3)c3ccccc3C(=O)N2c2ccc(F)cc2)cc1 (stereo not given)	nt	-26	nt	nt	nt	nt	nt
CCOc1ccc(NC(=O)COC(=O)c2cc(C)oc2C)cc1	0	-1	-7	2	-3	nt	nt
CCOC(=O)C1=NOC(C(=O)NCc2ccccc2)(C(=O)c2ccc(OC)cc2)C1 (stereo not given)	nt	-2	nt	7	nt	nt	nt
COc1c(C(C)(C)C)cc(S(=O)(=O)N2c3ccccc3C[C@H]2C)cc1C(C)(C)C	nt	6	nt	nt	nt	nt	nt
COc1ccc(/C=C/S(=O)(=O)NCc2ccc(F)cc2)c(CNC(=O)OC(C)(C)C)c1	nt	-1	nt	3	nt	nt	nt
CC1=Nc2ccccc2/C1=C/c1c(N)n2c(S(=O)(=O)CC(C)C)nsc2nc1=O	1	-43	-5	78*	1	78*	46*
O=C(c1ccc2nc(-c3ccco3)c(-c3ccco3)nc2c1)N1CCN(c2ncccn2)CC1	1	-4	-4	35*	-1	49*	22*
CC1CCCCC1NC(=O)COC(=O)c1c2c(nc3ccccc13)/C(=C/c1ccco1)CC2 (stereo not given)	0	6	-1	53*	2	51*	28*
O=C(Nc1ccc(Br)cc1C(=O)O)c1ccc2c(c1)C(=O)N(Cc1ccccc1)C2=O	0	1	-2	49*	-2	87*	77*
S=c1[nH]nc(-c2ccccc2)n1/N=C/c1ccc(-c2ccccc2Cl)o1	1	-7	-3	17	1	nt	nt
CCC(=O)NC(c1cccs1)c1ccc2cccnc2c1O (stereo not given)	1	15	-3	4	0	nt	nt
O=C(N/N=C/c1ccccc1)c1ccc2c(c1)OCO2	1	11	-2	-3	0	nt	nt
Cc1ccc(C)c(Sc2ccc(S(=O)(=O)Nc3ccc(C(=O)O)cc3)cc2)c1	-1	-37	-3	38*	0	41*	11*
